This is an account of results in PubChem BioAssay (NCATS).

Records with an inconclusive call do not appear. The source made the active and inactive calls. The call rests on the fitted dose curve; in most records, active means well fitted inhibition curve with a large enough effect; inconclusive means small, poorly fitted or top-dose-only effect; inactive means no such curve, though single readings can be large or run the other way.
Potency means the concentration at half of the fitted maximal effect.

Chain of Cytochrome P450 3A4 (Homo sapiens) (P08684 whole entry, looked up): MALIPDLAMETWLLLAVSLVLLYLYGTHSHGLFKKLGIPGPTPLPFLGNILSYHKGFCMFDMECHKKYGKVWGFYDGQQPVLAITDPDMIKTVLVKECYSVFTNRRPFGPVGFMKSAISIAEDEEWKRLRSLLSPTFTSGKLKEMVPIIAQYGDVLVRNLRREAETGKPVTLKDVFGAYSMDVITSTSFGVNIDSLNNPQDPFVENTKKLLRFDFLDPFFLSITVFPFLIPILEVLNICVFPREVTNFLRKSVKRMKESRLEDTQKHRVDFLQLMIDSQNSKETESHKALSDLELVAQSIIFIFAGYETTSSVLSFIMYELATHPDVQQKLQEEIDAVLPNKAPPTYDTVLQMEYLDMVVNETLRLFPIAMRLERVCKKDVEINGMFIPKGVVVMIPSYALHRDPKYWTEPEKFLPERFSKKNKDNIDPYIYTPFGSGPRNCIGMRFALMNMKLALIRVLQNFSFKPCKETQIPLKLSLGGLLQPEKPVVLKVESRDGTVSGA

The target in this test is Cytochrome P450 3A4 (Homo sapiens) (UniProt P08684). Briefly: qHTS Assay for Inhibitors and Substrates of Cytochrome P450 3A4 (AID 884). Further: nearly all actives have a fitted effect of over 50% in size. The note with it: recombinant CYP3A4, Luciferin-PPXE luminescence; series mostly up to 57.1 µM. An outline of the steps:
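Luminescent readout of luciferin produced by CYP3A4 (20 nM) dealkylation of Luciferin-PPXE, 25 uM (its KM). NADPH-driven reaction ran 60 min at RT after 10 min compound preincubation; data scaled to 57 uM ketoconazole as 100% inhibition.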
For `CCN(CC)CCn1c(-c2ccccc2)nc2c(NCc3ccccc3)nc(C)nc21`, the Potency is 12.6 µM (active). On to `CCN1CCCC1Cn1c(-c2ccccc2)nc2c(NCc3ccccc3)nc(C)nc21` (stereo not given), for which the Potency is 5.01 µM (active). With `CCN1CCCC1Cn1c(-c2ccccc2)nc2c(NC3CCCCC3)nc(C)nc21` (stereo not given) the figure was 12.6 µM (active); with `CCCn1c(-c2ccc(F)cc2)nc2c(N3CCN(Cc4nc(OC)cc(OC)n4)CC3)nc(C)nc21`, 3.98 µM (active). With `CCN1CCCC1Cn1c(-c2ccccc2)nc2c(NCCOC)nc(C)nc21` (stereo not given) the figure was 20 µM (active); with `CCCn1c(-c2ccc(F)cc2)nc2c(N3CCN(CCn4ccnc4)CC3)nc(C)nc21`, 0.631 µM (active); with `CCCn1c(-c2ccc(F)cc2)nc2c(NCCCCN3CCCC3)nc(C)nc21`, 15.8 µM (active). The same measure for `Cc1nc(NCc2ccccc2)c2nc(-c3ccccc3)n(CCN3CCCCC3)c2n1`: 2.51 µM (active).

For the compound `CCCn1c(C)nc2c(NCCCCN(C)C)nc(C)nc21`, the Potency result is “inactive”. As to `Cc1nc(N2CCOCC2)c2nc(-c3ccccc3)n(CCN3CCCCC3)c2n1`, the Potency is 2.51 µM (active). The same measure for `CCCn1c(-c2ccc(F)cc2)nc2c(NC3CCN(Cc4ccccc4)CC3)nc(C)nc21`: “inactive”; for `CCN(CC)CCCCn1c(-c2ccccc2)nc2c(NCCOC)nc(C)nc21`: “inactive”. As for `CCCn1c(C)nc2c(NCCN3CCCCC3)nc(C)nc21`, the Potency entry is “inactive”. The same measure for `CCN(CC)CCCn1c(-c2ccccc2)nc2c(NCCOC)nc(C)nc21`: “inactive”; for `Cc1nc(NCc2ccccc2)c2nc(-c3ccccc3)n(CCCN(C)C)c2n1`: 12.6 µM (active); for `Cc1nc(N2CCOCC2)c2nc(-c3ccccc3)n(CC3CCN(C)CC3)c2n1`: “inactive”.

For `CCCCNc1nc(C)nc2c1nc(-c1ccccc1)n2CCN1CCCCC1`, the Potency was 3.16 µM (active). With `Cc1nc(NCc2ccccc2)c2nc(-c3ccccc3)n(C3CCN(Cc4ccccc4)C3)c2n1` (stereo not given) the figure was 3.98 µM (active); with `Cc1nc(NCc2ccccc2)c2nc(-c3ccccc3)n(CC3CCN(C)CC3)c2n1`, “inactive”; with `COCCNc1nc(C)nc2c1nc(-c1ccccc1)n2C1CCN(Cc2ccccc2)C1` (stereo not given), 12.6 µM (active).

With `CCCn1c(-c2ccc(F)cc2)nc2c(NC3CCN(Cc4ccccc4)C3)nc(C)nc21` (stereo not given), the Potency is 15.8 µM (active). As to `CCCn1c(C)nc2c(N(C)CCN(C)C)nc(C)nc21`, the Potency result was “inactive”. With `CCCCNc1nc(C)nc2c1nc(-c1ccccc1)n2CC(C)(C)CN(C)C` the figure was 10 µM (active); with `CCN(CC)CCn1c(-c2ccccc2)nc2c(N3CCOCC3)nc(C)nc21`, “inactive”. With `Cc1nc(NCc2ccccc2)c2nc(-c3ccccc3)n(CCCN3CCCCC3C)c2n1` (stereo not given) the figure was 5.01 µM (active). The same measure for `CCCn1c(-c2ccc(F)cc2)nc2c(NCCCN(C)C)nc(C)nc21`: “inactive”; for `CCCn1c(C)nc2c(NCC3CCCN3CC)nc(C)nc21` (stereo not given): “inactive”. Take `CCCn1c(C)nc2c(N(CCN(CC)CC)CCN(CC)CC)nc(C)nc21`: the Potency result was “inactive”. The same measure for `Cc1nc(NC2CCCCC2)c2nc(-c3ccccc3)n(CCN3CCCCC3)c2n1`: 7.94 µM (active); for `CCCCNc1nc(C)nc2c1nc(-c1ccccc1)n2CCCN1CCCCC1C` (stereo not given): 6.31 µM (active); for `CCCn1c(C)nc2c(N3CCC(N(C)C)C3)nc(C)nc21` (stereo not given): “inactive”. With `CCCn1c(C)nc2c(N3CCN(C)CC3)nc(C)nc21` the entry was “inactive”. The same measure for `CCCn1c(-c2ccc(F)cc2)nc2c(N3CCCN(Cc4ccccc4)CC3)nc(C)nc21`: 3.16 µM (active); for `CCCCNc1nc(C)nc2c1nc(-c1ccccc1)n2C1CCN(Cc2ccccc2)C1` (stereo not given): 7.94 µM (active). Consider `COCCNc1nc(C)nc2c1nc(-c1ccccc1)n2CC1CCN(C)CC1`, for which the Potency result was “inactive”. With `Cc1nc(NCc2ccccc2)c2nc(-c3ccccc3)n(CC(C)(C)CN(C)C)c2n1` the figure was 3.98 µM (active). With `CCCn1c(C)nc2c(NC(C)CN(C)C)nc(C)nc21` (stereo not given) the entry was “inactive”. The same measure for `Cc1nc(NCCO)c2nc(-c3ccccc3)n(CC3CCN(C)CC3)c2n1`: “inactive”; for `CCCn1c(C)nc2c(N3CCC(N4CCN(C)CC4)CC3)nc(C)nc21`: “inactive”. As for `Cc1nc(NCCO)c2nc(-c3ccccc3)n(CCCN(C)C)c2n1`, the Potency entry was “inactive”.
